The campaign covered roughly 360,000 compounds. About 8,200 (2.3%) were called active. This is one part of a sample in which actives are shown more often than they occur. Values without a mark were called inactive. Rule as the data show it: active = inhibition above about 27%; inactive = the rest.
Target: Fructose-bisphosphate aldolase (Mycobacterium tuberculosis (strain ATCC 25618 / H37Rv)) (UniProt P9WQA3)
Assay: Mtb FBA enzyme inhibitors, primary screen, biochemical, fluorescence, strain H37Rv (AID 588726);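 also: 0% = vehicle and 100% = reference inhibitor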
Conditions: purified M. tuberculosis FBA, fluorescence read-out, at 1 µM, active compounds read high

Fructose-bisphosphate aldolase (Mycobacterium tuberculosis (strain ATCC 25618 / H37Rv)), sequence (P9WQA3 whole entry, looked up): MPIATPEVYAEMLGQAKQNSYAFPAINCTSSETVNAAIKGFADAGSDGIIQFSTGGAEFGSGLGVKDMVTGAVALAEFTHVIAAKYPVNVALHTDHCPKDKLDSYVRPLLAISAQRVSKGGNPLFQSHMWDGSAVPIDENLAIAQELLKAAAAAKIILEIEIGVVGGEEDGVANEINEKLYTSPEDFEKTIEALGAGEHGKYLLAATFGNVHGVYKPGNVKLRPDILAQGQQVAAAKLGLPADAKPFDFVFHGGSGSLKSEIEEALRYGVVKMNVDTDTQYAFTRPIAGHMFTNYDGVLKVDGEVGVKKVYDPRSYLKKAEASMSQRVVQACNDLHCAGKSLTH

For `COc1ccc(Cc2nnnn2CC(=O)O)cc1`, which inhibition is on record?
Its inhibition is 0.07%.

For `CC(C)(C)CC(=O)Nc1nc(C(N)Cc2ccc(C(F)(F)F)cc2)cs1` (stereo not drawn), which inhibition is on record?
The inhibition was -1.2%.

With `N/C(=N\OC(=O)CCn1cccc(C(F)(F)F)c1=O)c1ccc(OC(F)(F)F)cc1` as the compound, how does the inhibition read?
Its inhibition is 1.82%.

For `O=C(NCc1ccc(F)cc1)c1cc(C2CCCCN2C(=O)C2CCCCC2)on1` (stereo not drawn), which inhibition is on record?
The inhibition was -0.56%.

Which inhibition does the source give for `CCc1c(C)nc2cc(-c3cccs3)[nH]n2c1=O` here?
Its inhibition is 27.4% (active).

For `CC(C)NC(=O)C(=O)NCCN1CCN(S(=O)(=O)c2ccc(Cl)cc2)CC1`, which inhibition is on record?
Its inhibition is 2.59%.

Which inhibition does the source give for `CC12CCC(C(=O)N(CCC#N)CCC#N)(CC1=O)C2(C)C` (stereo not drawn) here?
Its inhibition is 1.36%.

Which inhibition does the source give for `C[C@]1(C(=O)NCCc2c[nH]c3ccccc23)C=C[C@@H](Cc2ccccc2)N1C(=O)c1ccccc1` here?
Its inhibition is -0.23%.

How did the inhibition turn out when `COc1ccc(CCNC(=O)CCCCCNC(=O)N2CCn3c2nc2ccccc23)cc1OC` was run?
Its inhibition is -0.38%.

Which inhibition does the source give for `Cc1cc(C)cc(NC(=O)N2CCC(NC(=O)c3ccc(F)cc3)CC2)c1` here?
The inhibition was -6.06%.

For `O=C(CCN1C(=O)C2C3CCC(C3)C2C1=O)Nc1ccc(Cl)cc1Cl` (stereo not drawn), which inhibition is on record?
Its inhibition is 3.23%.

For `C[C@@H]1CN([C@@H](C)CO)C(=O)CCCn2nncc2CO[C@@H]1CN(C)S(=O)(=O)c1ccc(-c2ccccc2)cc1`, which inhibition is on record?
The inhibition was -2.99%.

With `CCCc1cc(=O)[nH]c(SCC(=O)N2CCN(S(=O)(=O)c3ccc(C)cc3C)CC2)n1` as the compound, how does the inhibition read?
The inhibition was -1.1%.

How did the inhibition turn out when `COc1ccccc1N(C)S(=O)(=O)c1ccc(C(=O)NC2CCCCCC2)cc1` was run?
The inhibition was 2.13%.

How did the inhibition turn out when `O=c1c2ccccc2nc(-c2ccccc2)n1-c1ccccn1` was run?
Its inhibition is -4.31%.

`CCCCNc1nc2ccccc2nc1NS(=O)(=O)c1cccs1` was tested. Which inhibition did it give?
Its inhibition is 6.38%.

`CCCSc1nc(NCc2ccco2)c2c3c(sc2n1)COC(C)(CC)C3` (stereo not drawn) was tested. Which inhibition did it give?
Its inhibition is 2.94%.

With `CCSc1ccccc1C(=O)NCc1ccc(OC)cc1` as the compound, how does the inhibition read?
The inhibition was -3.44%.

`Cc1cc(C)c(NC(=S)N2CCCC2C(=O)O)c(C)c1` (stereo not drawn) was tested. Which inhibition did it give?
Its inhibition is 0.88%.

For `c1ccc(CSc2ncnc3c2sc2nc(N4CCOCC4)c4c(c23)CCCC4)cc1`, which inhibition is on record?
The inhibition was 3.1%.

With `COc1ccc(N(CC(=O)Nc2ccc(F)c(F)c2)S(=O)(=O)c2c(C)[nH]c(=O)[nH]c2=O)cc1` as the compound, how does the inhibition read?
The inhibition was 0.84%.

With `COCCN(CCOC)c1nc(N)c2c(N)nc3c(c2c1C#N)CC(=O)N3Cc1ccc(Cl)cc1` as the compound, how does the inhibition read?
The inhibition was 32.8% (active).

For `O=S(=O)(NCCSc1ccccn1)c1ccc(Cl)cc1`, which inhibition is on record?
Its inhibition is -1.18%.

For `Cc1nc(NCCN)c(C#N)c2c1COC(C)(C)C2`, which inhibition is on record?
Its inhibition is 27.9% (active).

Which inhibition does the source give for `O=C(Nc1nncs1)c1ccccc1NS(=O)(=O)c1cccs1` here?
Its inhibition is 75% (active).

Which inhibition does the source give for `CCOc1ccc(NC(=O)c2ccc(NC(=O)C3CCCO3)cc2)cc1` (stereo not drawn) here?
The inhibition was 0.48%.

Which inhibition does the source give for `CCOC(=O)CCCCCC(=O)Nc1ccc2c(c1)CC(=O)N([C@@H](C)CO)C[C@H](C)[C@@H](CN(C)Cc1ccccc1)O2` here?
The inhibition was 1.41%.

For `Cc1ccc(S(=O)(=O)N2C[C@@H](C)[C@]3(C2)[C@H](O)[C@H](OC(=O)NCc2ccccc2)C[C@H]2C(=O)N(c4ccccc4)C(=O)[C@H]23)cc1`, which inhibition is on record?
Its inhibition is 67.2% (active).

Which inhibition does the source give for `Cc1ccc(S(=O)(=O)N2CCC(C)CC2)cc1C(=O)NCc1ccccn1` here?
The inhibition was 2.4%.

Which inhibition does the source give for `Cc1cc(NC(=O)CN2C(=O)NC(CCc3ccccc3)C2=O)no1` (stereo not drawn) here?
Its inhibition is 0.86%.

With `COc1ccc(C2CC(c3cccs3)=Nc3ccccc3S2)cc1OC` (stereo not drawn) as the compound, how does the inhibition read?
The inhibition was 6.74%.

`CC(C)=CCCC1(C)C=Cc2c(ccc3c2[nH]c2cc(O)c(C)cc23)O1` (stereo not drawn) was tested. Which inhibition did it give?
Its inhibition is -3.09%.

For `CC(C)N1CCC(NC(=O)Nc2ccccc2)CC1`, which inhibition is on record?
The inhibition was 0%.

`COc1cc2[nH]c(=O)n(CCC(=O)NC3CCN(Cc4ccccc4)CC3)c(=O)c2cc1OC` was tested. Which inhibition did it give?
The inhibition was 5.35%.

With `COc1ccc(-c2coc3c(C(=O)NC(C)C)cccc23)c(C)c1` as the compound, how does the inhibition read?
The inhibition was -2.36%.

Which inhibition does the source give for `CC(=O)C1=C(C)NC(C)=C(C(C)=O)C1c1cn(-c2ccccc2)nc1-c1cccs1` here?
The inhibition was 0.45%.

Which inhibition does the source give for `CN1CCn2cnc(C(=O)NCC(=O)OC(C)(C)C)c2C1=O` here?
The inhibition was -1.37%.

For `Cc1nc2ccccc2n1CC(O)c1ccccc1` (stereo not drawn), which inhibition is on record?
The inhibition was -0.66%.

For `CN(C(=O)c1cc2c(=O)n3ccccc3nc2s1)C1CCCCC1`, which inhibition is on record?
The inhibition was 94.8% (active).

With `Cc1cccc(-n2cc(CN3CCN(C(=O)c4ncn[nH]4)CC3)c(-c3cccc(F)c3)n2)c1` as the compound, how does the inhibition read?
The inhibition was -3.35%.

With `CC(C)C(=O)N1CCC2(CC1)Oc1ccc(F)cc1C(=O)C21CC(c2ccccc2)=NO1` (stereo not drawn) as the compound, how does the inhibition read?
The inhibition was 4.59%.

How did the inhibition turn out when `Cc1noc(C)c1COc1ccc2ccc(=O)oc2c1` was run?
Its inhibition is 28.6% (active).

Which inhibition does the source give for `Cc1c(CC(=O)NCC(=O)NCC(=O)O)c(=O)oc2cc3oc4c(c3cc12)CCCC4` here?
Its inhibition is 16.6%.

For `O=C(COc1ccc(Cl)cc1)Nc1ccc2oc(=O)ccc2c1`, which inhibition is on record?
The inhibition was 2.76%.

For `CCCc1cc(=O)oc2c(C)c(OCC(=O)N3CCC(C(=O)O)CC3)ccc12`, which inhibition is on record?
Its inhibition is 44.1% (active).

Which inhibition does the source give for `Fc1ccc(COc2cccc(-c3n[nH]c(=S)o3)c2)cc1` here?
Its inhibition is 29.4% (active).

Which inhibition does the source give for `Clc1ccc(Cl)c(Oc2ccc(Oc3nc(Cl)ccc3Cl)cc2)n1` here?
The inhibition was 4.19%.

With `OCC1(CO)CC2(C1)CC(CO)(CO)C2` as the compound, how does the inhibition read?
Its inhibition is 0.01%.

With `O=C(CN1CCN(S(=O)(=O)c2ccc(Cl)s2)CC1)N1CCCCC1` as the compound, how does the inhibition read?
The inhibition was 5.01%.

`CC1(Cc2cccc(C#N)c2)C(=O)Nc2ccc(-c3cccc(C(F)(F)F)c3)cc21` (stereo not drawn) was tested. Which inhibition did it give?
The inhibition was -1.35%.

`CC(=O)Nc1ccc(Sc2ccccc2C(=O)N2CCCC2)cn1` was tested. Which inhibition did it give?
The inhibition was 1.32%.

Which inhibition does the source give for `O=C(NCCc1ccccc1)c1ccc2c(c1)N(Cc1ccccc1)CCS2` here?
The inhibition was 43.6% (active).

How did the inhibition turn out when `O=C(N/C(=C\c1ccc([N+](=O)[O-])cc1)C(=O)N1CCOCC1)c1cccc(Br)c1` was run?
The inhibition was -1.01%.

Which inhibition does the source give for `O=C(NCc1cccc(Cl)c1)C1=CC=CN2CCS(=O)(=O)N=C12` here?
The inhibition was 30.5% (active).

`O=c1[nH]oc(O)c1-c1ncc(C(F)(F)F)cc1Cl` was tested. Which inhibition did it give?
Its inhibition is 0.86%.

Which inhibition does the source give for `Cc1ccccc1/[N+]([O-])=C/c1ccncc1` here?
The inhibition was 0.03%.

For `CC(C)C(NC(=O)OCc1ccccc1)C(=O)OCC(=O)N1C(C)CCCC1C` (stereo not drawn), which inhibition is on record?
The inhibition was 2.57%.

`O=C(C1CCCO1)N1CCC(c2nc3ccccc3[nH]2)CC1` (stereo not drawn) was tested. Which inhibition did it give?
Its inhibition is -0.87%.
